Data reported in the supplement of paper PMC6555819.

Tested on: VDR:RXRa (NR concentration 270 nM, RXRa partner concentration 90 nM)
Assay: PBM binding z-score (relative to random genomic background probes); higher = stronger binding; sequences stand for … in GC…GCGATTGACAGCGTAGAATGAAGG
Experimental: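 Protein-binding microarray (Agilent 4x180K custom design, double-stranded 60-nt probes: 5' GC cap, 34-nt variable region, 24-nt constant primer region; full probe sequence given). Purified or IVT nuclear receptor:RXRα heterodimers (3:1 NR:RXRα, mostly 270:90 nM) or homodimers were incubated for 1 h in PBS with 2% milk and no ligand, then detected with Alexa488 antibodies. Fluorescence from o1-orientation probes (~5 replicates averaged) was converted to z-scores against 500 random hg19 background probes. Variable regions are seed direct-repeat (DR0–DR5) sites, all their single-nucleotide variants and half-site ablations.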

Sequence | PBM binding z-score
GCGACTGGGGCAAAGCAGGTGACCATAAGGTTGG | -0.478
ACTATTAGATGACTTAGGGCAACCGATACGACGC | 0.293
ACTAGCAGGCCAATGGTCACTCAAGATTAGTCCG | -0.614
ATCTCTAGGTAAAAGTCCAGTGAATCCCGAGGAT | 0.00204
GCTAGTTGGTCGGTAAAAGGTCACACACCGGTCG | 3.89
ATCGAAAGGTCGTGAGGTTAGTATACAGAAAGGC | 4.66
TTACCAAGGTGCAAGGTCGTTGATGCACGCCTTG | 1.92
TCTATTAGTTGATTAGGGCAACCGGAACAGCGGA | 0.629
TCTGCTAGGTCAACGATAGTCAGCTAATCTGCTA | 1.24
TCAATTAGTTGAAGGGCAACCGACGAGTCCGTTT | 0.667
TTAATGAGGTTATAAGATCAGGGAACGTTGCAAA | 1.27
CGAACGAGGGCATGAGTTGATAGCGAATGCCGAT | 1.21
ACAGACAGGTGAGTGAAGGTAGCTCAGCTGGACG | -0.56
TCTGCTAGTTCAGTTGGTCAGCTAACGAGCTGCC | -0.158
ATCTCTAGGTAAAGTTCAGTTAAAGATCGATAGA | 1.82
AGAACGAGGGCACGTTGAGTTGATAGCAGAGTAG | 2.32
ATCTCTAGGTAACAGGTTCAGTGAAAGAGAGGAC | 1.95
ATATGTAGGTTAGCTGGTGTCATTCAGACTAGGC | 1.4
CGTCCAAGGTCAGAGAGGTCAGTGAATGCCGAGT | 7.26
CGAATTAGGTCAAGGACAGTGAATCTCCGCACGC | 1.61

Sequence | PBM binding z-score
ACTAGCAGGCCAAGGGGCACTCAAGATTAGTCCG | -0.375
GCGACAGGGGCAAAGCAGGTTACCATAAGGTTGG | 0.898
CCTGCTGGGCCAAAGGTCATTGATTCCAATGCTC | 4.43
CCTACTGGGGCATAAGGTTACCATAAGCCAGCCC | 0.27
TAGCCTAGGTCATTAAGGGGCCAGTATAGAAAGC | 2.52
CATACAGGGTCAGCTAGGCCAGAGCAGGGACGGC | 3.75
TCGGGTAGGTTAGGGGCATTCAGAATGGCGTCGA | 1.57
ATCGCTAGGTAAAGATAGTTCAGTGAATGCAAAT | 0.0952
CCTTACGGGTCACTCGAGGTTATAGCATCGGAGT | 5.11
CGAAATAGGTCAAGGACAGTGAATCTCCGCACGC | 2.46
TCTTGTAGATCAATGGAGGTTAAGAAAGTGCGCT | 1.38
ATCTCTAGGGAAAGATAGTTCAGTGAATGCAAAT | 0.156
GATACAGTGTCAAGGCCAGAGTACGCGTATTGAT | 0.126
CTTGCTAGGTCATGGTCAGCTAATCTACAGTATG | 1.59
GGAACGAGGGCATTCGAGGTGATAGCATGGCGAT | 2.4
TAAACAGGGTCAAAGGCCAGAGTACGAATGTCGA | 4.92
CCTGTTAGGTCATGGTCAGCTAATCTACAGTATG | 2.02
AGTCAAAGTTCAGGACGAGCTAACGTAAAGCACG | 1.8
CGAACTAGGTCAGACCAGGACAGTGAAGGATGAT | 1.03
AGTCAAAGTTCATCTAGGTAACGTGAGATATGCT | 5.17
